Screening data deposited in PubChem by National Center for Advancing Translational Sciences (NCATS).
p53 reactivator: qHTS assay for re-activators of p53 using a Luc reporter. H1299 p53-A138V BP100-luciferase reporter, luminescence, 24 h. Potency, µM (top dose mostly 92.2 µM), hits mostly activators. 320,000 compounds, 0.063% hits; further: nearly all actives have a fitted effect of over 45% in size
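p53-null H1299 cells stably carrying temperature-sensitive p53-A138V and a BP100-luciferase reporter were pinned with compounds (4-point, 1:5 series) and held 24 hrs at 37 deg C. Luminescence was read 10 min after detection reagent.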
Tb PFK inh-1: qHTS Assay to Find Inhibitors of T. brucei phosphofructokinase. T. brucei PFK, ADP-Glo luminescence. Potency, µM (doses to about 57.5 µM), actives largely listed as inhibitors. 330,000 compounds, 0.17% hits. AID 485367, 2010; further: nearly all actives have a fitted effect of over 60% in size
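Luminescent ADP detection (ADP-Glo, two-step: ATP depletion then ADP-to-ATP conversion for luciferase) reported PFK activity after 45 min room-temperature reaction of 1.25 nM enzyme with 0.5 mM F6P and 0.1 mM ATP at pH 8.0.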
USP2a inh: qHTS Assay for Inhibitors of Ubiquitin-specific Protease USP2a Using CHOP2 as the Reporter. USP2 core, Ub-CHOP2 coupled fluorogenic reporter, 485/531. AID 463254, 2010. 330,000 compounds, 0.01% hits. Potency, µM (doses to about 38.3 µM), hits mostly inhibitors
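USP2 core (10nM final) preincubated 30min RT with compound in 20mM Tris-HCl pH 8.0, 2mM CaCl2, 2mM beta-mercaptoethanol, 0.05% CHAPS; 25nM Ub-CHOP2 plus 25nM reporter substrate added, fluorescence (Ex485/Em531) read after 60min.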
GLS inh: qHTS for Inhibitors of Glutaminase (GLS) | GLS enzymatic activity, qHTS titration | Potency, µM (top dose mostly 45.5 µM), most hits filed as inhibitors | Glutaminase kidney isoform, mitochondrial (Homo sapiens), O94925 | 410,000 compounds, 0.21% hits
Target sequence (O94925 whole entry, looked up, canonical isoform): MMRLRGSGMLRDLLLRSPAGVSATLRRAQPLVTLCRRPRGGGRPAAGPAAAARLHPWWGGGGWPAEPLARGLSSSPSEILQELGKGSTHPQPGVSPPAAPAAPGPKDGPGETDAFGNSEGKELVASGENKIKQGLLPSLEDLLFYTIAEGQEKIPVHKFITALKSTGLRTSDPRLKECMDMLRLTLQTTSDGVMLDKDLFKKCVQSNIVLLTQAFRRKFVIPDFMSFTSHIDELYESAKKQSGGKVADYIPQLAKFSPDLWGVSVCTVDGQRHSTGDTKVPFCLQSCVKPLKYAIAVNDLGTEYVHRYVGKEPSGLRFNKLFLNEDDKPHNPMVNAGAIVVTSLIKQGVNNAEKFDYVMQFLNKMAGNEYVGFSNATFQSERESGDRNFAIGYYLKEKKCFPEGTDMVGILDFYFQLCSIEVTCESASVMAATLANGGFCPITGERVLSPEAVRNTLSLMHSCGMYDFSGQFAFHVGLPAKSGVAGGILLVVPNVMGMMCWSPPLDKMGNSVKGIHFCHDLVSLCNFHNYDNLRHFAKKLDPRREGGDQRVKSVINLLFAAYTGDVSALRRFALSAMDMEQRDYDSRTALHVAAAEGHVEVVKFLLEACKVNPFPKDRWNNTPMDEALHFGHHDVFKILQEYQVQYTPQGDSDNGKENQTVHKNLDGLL
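hKGA in 45 mM KH2PO4 pH 8.2, 0.02% Tween-20 with pin-transferred compounds; 1 mM L-glutamine (stock) plus glutamate oxidase/HRP/Amplex Red coupling added. Fluorescence read initially and after 30 min at RT.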
TbPFK ATP: Tb PFK orthogonal confirmatory assay using ATP depletion (Kinase-Glo Plus) as an alternative measure of Tb PFK activity: Hit Validation | Tb PFK enzyme, ATP depletion, Kinase-Glo Plus luminescence | AID 504636, 2011 | 1,100 compounds, 47% hits | shares compounds with Tb PFK inh-1 | Potency, µM (series often up to 57.5 µM); calls by dose curve; further: nearly all actives have a fitted effect of over 60% in size
Tb PFK inh-2: Inhibitors of T. brucei phosphofructokinase: Hit Validation; shares compounds with Tb PFK inh-1; purified T. brucei PFK, ADP-Glo luminescence, 45 min; Potency, µM (doses to about 57.5 µM), most hits filed as inhibitors; 1,100 compounds, 41% hits; further: nearly all actives have a fitted effect of over 60% in size
Of the large screens only hits and unclear results are named; the others gave an inactive call (follow-up assays come after a bar, where shown). Compounds with a hit are over-represented: about 0.39% of the library has one in this group of screens. Unless noted, the call rests on the fitted dose curve; in most records, active means well fitted curve in the direction sought with a large enough effect; inconclusive means small, poorly fitted or top-dose-only effect, or another doubt; inactive means no such curve, though single readings can be large; an effect the other way counts as inactive or inconclusive.

COc1ccc(OCC(=O)N2CCN(Cc3c[nH]c4ccccc34)CC2)cc1	none
S=C1CN=C(c2ccccc2Cl)c2cc(Cl)ccc2N1	none
Cc1cc(NC(=O)C(Cl)(Cl)Cl)no1	none
O=C(Oc1ccc(C(=S)N2CCOCC2)cc1)c1ccc([N+](=O)[O-])cc1[N+](=O)[O-]	p53 reactivator inconclusive
c1ccc2c(c1)CN(Cc1ccc3c(c1)OCO3)Cc1cnnn1-2	none (no result: p53 reactivator, Tb PFK inh-1, USP2a inh)
CCCCCn1c(=O)c(C(=O)Nc2cccc(C)n2)c(O)c2ccccc21	none
Cc1cc(NC(=O)Cn2nc([N+](=O)[O-])c(Br)c2C)no1	Tb PFK inh-1 26.9µM | TbPFK ATP 21.3µM | Tb PFK inh-2 inconclusive
CCN(CC)c1ccc(/C=C2\C(=O)NC(=O)N(Cc3ccco3)C2=O)cc1	none
O=C(OCc1ccc(Cl)c(Cl)c1)c1ccc[nH]1	p53 reactivator inconclusive, Tb PFK inh-1 inconclusive | TbPFK ATP 23.9µM | Tb PFK inh-2 21.3µM
Nc1ccc2nonc2c1[N+](=O)[O-]	USP2a inh inconclusive
COc1ccc(N=C2S/C(=C\c3ccc(OCC(=O)O)cc3)C(=O)N2CCc2c[nH]c3ccccc23)cc1	Tb PFK inh-1 1.07µM, GLS inh 10µM | TbPFK ATP inconclusive | Tb PFK inh-2 inconclusive
O=C1CC(=O)N(Cc2ccco2)C(=S)N1	Tb PFK inh-1 21.3µM, USP2a inh inconclusive, GLS inh inconclusive | TbPFK ATP 23.9µM | Tb PFK inh-2 inconclusive
Cc1cccc2sc(NC(=O)c3cccn(Cc4ccccc4)c3=O)nc12	none (no result: p53 reactivator, Tb PFK inh-1, USP2a inh)
CNC(=O)Oc1ccccc1C(=O)Nc1ccccc1	none (no result: p53 reactivator, Tb PFK inh-1, USP2a inh)
COC(=O)C1=C(c2cccc(OCc3ccccc3)c2)C[C@@H]2CC[C@H]1N2C(=O)NCc1ccc2[nH]ccc2c1	none
COc1cccc(CNc2ccc(F)c(Cl)c2)c1	Tb PFK inh-1 23.9µM | TbPFK ATP 10.7µM | Tb PFK inh-2 16.9µM
O=C(Cc1ccc(Cl)c(Cl)c1)OCC(=O)c1ccc[nH]1	Tb PFK inh-1 inconclusive | TbPFK ATP 9.53µM | Tb PFK inh-2 19µM
COc1cccc(CCNCc2cccc(C(F)(F)F)c2)c1	Tb PFK inh-1 inconclusive
Cc1c(Br)c([N+](=O)[O-])nn1CC(=O)Nc1ccc(CC#N)cc1	Tb PFK inh-1 inconclusive (no result: GLS inh) | TbPFK ATP inconclusive | Tb PFK inh-2 inconclusive
CCOC(=O)c1c(NC(=O)COC(=O)c2ccc(NC(=O)CC#N)cc2)sc(C(=O)NC)c1C	Tb PFK inh-1 0.849µM | TbPFK ATP 6.01µM | Tb PFK inh-2 6.75µM
N[C@H]1C[C@H]1c1ccccc1	none (no result: p53 reactivator, Tb PFK inh-1, USP2a inh)
CC(C)N(CCC(=O)c1ccc2ccccc2c1)Cc1ccccc1	Tb PFK inh-1 inconclusive | TbPFK ATP 30.1µM | Tb PFK inh-2 inconclusive
CCOc1cc(C(=O)OCc2ccc([N+](=O)[O-])cc2)ccc1OCC(=O)N1CCOCC1	Tb PFK inh-1 inconclusive | TbPFK ATP 15.1µM | Tb PFK inh-2 26.9µM
C[C@H](CO)N1C[C@H](C)[C@@H](CN(C)C(=O)Oc2ccccc2)OCc2cnnn2CCCC1=O	none (no result: p53 reactivator, Tb PFK inh-1, USP2a inh)
Cc1c(Br)c([N+](=O)[O-])nn1CC(=O)Nc1cccc2nonc12	Tb PFK inh-1 7.57µM | TbPFK ATP 4.78µM | Tb PFK inh-2 2.69µM
Cc1cccc(NC(=O)Cn2nc([N+](=O)[O-])c(Br)c2C)n1	Tb PFK inh-1 16.9µM | TbPFK ATP 12µM | Tb PFK inh-2 21.3µM
C=CCNc1oc(-c2cccc(Cl)c2)nc1C#N	Tb PFK inh-1 26.9µM | TbPFK ATP 16.9µM | Tb PFK inh-2 30.1µM
S=C1CCSc2ccc(Cl)cc2N1	Tb PFK inh-1 inconclusive | TbPFK ATP inconclusive | Tb PFK inh-2 inconclusive
CC1(C)[C@@H](C=C(Cl)Cl)[C@@H]1C(=O)OCc1c(F)c(F)cc(F)c1F	none (no result: p53 reactivator, Tb PFK inh-1, USP2a inh)
